“And” between values parts separate entries of the source, which are not always exact repeats. Identical values can stand only once. Records with an inconclusive call do not appear. The source made the active and inactive calls. The call rests on the fitted dose curve; in most records, active means well fitted curve in the direction sought with a large enough effect; inconclusive means small, poorly fitted or top-dose-only effect, or another doubt; inactive means no such curve, though single readings can be large; an effect the other way counts as inactive or inconclusive.

Assay [1] is described as follows: qHTS of pediatric cancer cell lines to identify multiple opportunities for drug repurposing: Primary screen for A673 cells (AID 1347092). Further: nearly all actives have a fitted effect of over 45% in size. Further: potency means the concentration at half of the fitted maximal effect. Put shortly: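 A673 cells (500-1,000 cells/well) were treated 48 hours at 37 degrees C with compounds at 11-point (0.78 nM to 46 µM) or 8-point (0.59 nM to 46 µM) dilutions. Viability read by CellTiter-Glo luminescence; concentration-response curves fitted.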
On the technique in general: In qHTS, concentration-response curves come from the screen itself.

Assay [2] in a line: qHTS of pediatric cancer cell lines to identify multiple opportunities for drug repurposing: Primary screen for SK-N-MC cells (AID 1347093). Further: potency means the concentration at half of the fitted maximal effect. The procedure, abridged: (§1)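 Metabolically active cells were quantified by ATP-dependent luminescence (CellTiter-Glo, 15 min at room temperature) following 48 h treatment. Cells had been plated at 500-1,000 per well and settled for 5 h beforehand.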

Assay [3] is described as follows: qHTS of pediatric cancer cell lines to identify multiple opportunities for drug repurposing: Primary screen for BT-37 cells (AID 1347094). Further: potency means the concentration at half of the fitted maximal effect. Put shortly:
(§2)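 Phenotypic viability qHTS, 48 h compound exposure, CellTiter-Glo luminescence read-out; multi-concentration dosing so that potency and efficacy derive directly from the primary screen's curves.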

A short description of assay [4]: qHTS of pediatric cancer cell lines to identify multiple opportunities for drug repurposing: Primary screen for NB-EBc1 cells (AID 1347095). Further: potency means the concentration at half of the fitted maximal effect. Put shortly: as §2
The nature of assay [5]: qHTS of pediatric cancer cell lines to identify multiple opportunities for drug repurposing: Primary screen for U-2 OS cells (AID 1347096). Further: nearly all actives have a fitted effect of over 50% in size. Put shortly: (§3)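 Cells (500-1,000/well) in growth media were settled 5 h at 37 degrees C, then given compounds for 48 h. Viability was read as CellTiter-Glo luminescence. Primary runs used MIPE at 11 points (0.78 nM-46 µM) and NPC at 8 points (0.59 nM-46 µM); follow-ups used 11 points.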

The nature of assay [6]: qHTS of pediatric cancer cell lines to identify multiple opportunities for drug repurposing: Primary screen for Saos-2 cells (AID 1347097). Further: nearly all actives have a fitted effect of over 40% in size. Further: potency means the concentration at half of the fitted maximal effect. Put shortly:
as §2

A short description of assay [7]: qHTS of pediatric cancer cell lines to identify multiple opportunities for drug repurposing: Primary screen for SK-N-SH cells (AID 1347098).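 Further: DMSO served as neutral control and bortezomib at 2.3 µM as positive control; nearly all actives have a fitted effect of over 65% in size.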 Put shortly:
(§4)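 Cells (500-1,000/well) rested 5 h, then received compounds for 48 h; metabolically active cells were measured by CellTiter-Glo luminescence. Final concentrations spanned up to 46 µM (MIPE, 11-point) or 0.59 nM-46 µM (NPC, 8-point) in primary screens, 11-point in follow-ups.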

Assay [8] is described as follows: qHTS of pediatric cancer cell lines to identify multiple opportunities for drug repurposing: Primary screen for NB1643 cells (AID 1347099). Further: nearly all actives have a fitted effect of over 50% in size. Further: potency means the concentration at half of the fitted maximal effect. Put shortly: as §2
Assay [9] in a line: qHTS of pediatric cancer cell lines to identify multiple opportunities for drug repurposing: Primary screen for LAN-5 cells (AID 1347100). Further: potency means the concentration at half of the fitted maximal effect. The procedure, abridged: as §3
A short description of assay [10]: qHTS of pediatric cancer cell lines to identify multiple opportunities for drug repurposing: Primary screen for BT-12 cells (AID 1347101). Further: nearly all actives have a fitted effect of over 25% in size. Further: potency means the concentration at half of the fitted maximal effect. Put shortly:
as §4

A short description of assay [11]: qHTS of pediatric cancer cell lines to identify multiple opportunities for drug repurposing: Primary screen for Rh18 cells (AID 1347102). Further: nearly all actives have a fitted effect of over 65% in size. Further: potency means the concentration at half of the fitted maximal effect. The procedure, abridged: as §3
The nature of assay [12]: qHTS of pediatric cancer cell lines to identify multiple opportunities for drug repurposing: Primary screen for OHS-50 cells (AID 1347103). Further: nearly all actives have a fitted effect of over 40% in size. Further: potency means the concentration at half of the fitted maximal effect. Put shortly:
as §4

Assay [13] in a line: qHTS of pediatric cancer cell lines to identify multiple opportunities for drug repurposing: Primary screen for RD cells (AID 1347104). Further: nearly all actives have a fitted effect of over 55% in size. Further: potency means the concentration at half of the fitted maximal effect. The procedure, abridged: as §2
Assay [14] in a line: qHTS of pediatric cancer cell lines to identify multiple opportunities for drug repurposing: Primary screen for MG 63 (6-TG R) cells (AID 1347105). Further: nearly all actives have a fitted effect of over 50% in size. Further: potency means the concentration at half of the fitted maximal effect. The procedure, abridged:
as §2

The nature of assay [15]: qHTS of pediatric cancer cell lines to identify multiple opportunities for drug repurposing: Primary screen for control Hh wild type fibroblast cells (AID 1347106).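 Further: series mostly up to about 46 µM; a drop in luminescence marks cytotoxicity and a rise apparent proliferation; nearly all actives have a fitted effect of over 55% in size.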 The procedure, abridged: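 Viability after 48 h compound treatment at 37C, 500-1,000 cells/well, read as ATP luminescence with CellTiter-Glo. Primary screens used 11-point (MIPE, 0.78 nM-46 µM) or 8-point (NPC, 0.59 nM-46 µM) final concentrations; follow-up screens used 11-point dilutions.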

A short description of assay [16]: qHTS of pediatric cancer cell lines to identify multiple opportunities for drug repurposing: Primary screen for Rh30 cells (AID 1347107). Further: series mostly up to about 46 µM; nearly all actives have a fitted effect of over 75% in size. The procedure, abridged:
as §3

Assay [17] can be described thus: qHTS of pediatric cancer cell lines to identify multiple opportunities for drug repurposing: Primary screen for Rh41 cells (AID 1347108). Further: nearly all actives have a fitted effect of over 70% in size. Further: potency means the concentration at half of the fitted maximal effect. The procedure, abridged:
as §2

The nature of assay [18]: qHTS of pediatric cancer cell lines to identify multiple opportunities for drug repurposing: Confirmatory screen for SK-N-MC cells (AID 1347111).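 Further: potency means the concentration at half of the fitted maximal effect; cells exposed to compound for 48 h before the readout; nearly all actives have a fitted effect of over 70% in size.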 Put shortly:
as §1

Assay [19] is described as follows: qHTS of pediatric cancer cell lines to identify multiple opportunities for drug repurposing: Confirmatory screen for NB1643 cells (AID 1347109). Further: nearly all actives have a fitted effect of over 45% in size. The procedure, abridged: as §3
A short description of assay [20]: qHTS of pediatric cancer cell lines to identify multiple opportunities for drug repurposing: Confirmatory screen for BT-12 cells (AID 1347112). Further: nearly all actives have a fitted effect of over 55% in size. Put shortly: as §3

In the case of `O=C(O)COCCN1CCN(C(c2ccccc2)c2ccc(Cl)cc2)CC1` (stereo not drawn), the Potency result in assay [1], in assay [2], in assay [3], in assay [4], in [5] and in assay [6] was “inactive” in each case. In addition, the Potency entry in [7], in assay [8], in [9], in [10], in [11] and in assay [12] was “inactive” throughout. In addition, the Potency entry in [13], in assay [14], in [15], in [16] and in [17] was “inactive” in each case.
`CNC[C@H](O)c1cccc(O)c1`: the Potency entry in [1], in assay [2], in assay [3], in assay [4], in [5] and in [6] was “inactive” throughout. Moreover, the Potency entry in assay [7], in assay [8], in assay [9], in assay [10], in assay [11] and in [12] was “inactive” in each case. The Potency entry in [13], in assay [14], in assay [15], in assay [16] and in assay [17] was “inactive” in each case.
For `CCCCNc1cc(C(=O)O)cc(S(N)(=O)=O)c1Oc1ccccc1`, the Potency entry in [1], in assay [2], in assay [3], in [4], in [5] and in assay [6] was “inactive” throughout. In addition, the Potency result in assay [7], in assay [8], in [9], in [10], in assay [11] and in assay [12] was “inactive” in each case. Besides, the Potency result in assay [13], in [14], in assay [15], in assay [16] and in [17] was “inactive” each time.
With `O=C(O)CCc1ccc(NCc2cccc(Oc3ccccc3)c2)cc1`, the Potency entry in assay [1], in assay [2], in assay [3], in [4], in assay [5] and in assay [6] was “inactive” each time. Further, the Potency entry in assay [7], in assay [8], in [9], in assay [10], in [11] and in assay [12] was “inactive” throughout. For the same molecule, the Potency entry in assay [13], in [14], in assay [15], in assay [16] and in assay [17] was “inactive” throughout.
Regarding `Cc1ccccc1C(OCCN(C)C)c1ccccc1` (stereo not drawn), the Potency result in assay [1], in assay [2], in assay [3], in [4], in assay [5] and in assay [6] was “inactive” in each case. Further, the Potency result in assay [8], in assay [9], in [10], in assay [11], in assay [13] and in assay [14] was “inactive” throughout. For the same molecule, the Potency entry in assay [15], in assay [16] and in assay [17] was “inactive” throughout.
For `CCn1cc(C(=O)O)c(=O)c2cc(F)c(N3CCNC(C)C3)c(F)c21` (stereo not drawn), the Potency result in assay [1], in [2], in [3], in [4], in assay [5] and in assay [6] was “inactive” throughout. In addition, the Potency entry in [9], in assay [10], in assay [11], in assay [12], in assay [13] and in assay [14] was “inactive” each time. In addition, the Potency result in assay [15], in [16] and in [17] was “inactive” in each case.
On to `NCCc1ccc(O)c(O)c1`, for which the Potency is 23.5 µM (active) and 10.6 µM (active) in assay [1]; 18.7 µM (active) and 7.5 µM (active) in assay [2]. Besides, the Potency result in assay [3], in assay [4], in assay [5], in assay [6], in assay [7] and in assay [8] was “inactive” throughout. Besides, the Potency entry in assay [9], in assay [10], in assay [11], in [12], in assay [13] and in [14] was “inactive” in each case. Moreover, the Potency result in assay [15], in [16] and in [17] was “inactive” throughout.
On to `CC(C)(Sc1ccc(CCN(CCCCC2CCCCC2)C(=O)NC2CCCCC2)cc1)C(=O)O`, for which the Potency is 18.7 µM (active) in assay [1]; 23.5 µM (active) in assay [2]; 21.7 µM (active) in assay [3]; 20.9 µM (active) in assay [4]; 23.5 µM (active) in assay [6]; 14.8 µM (active) in assay [8]. Moreover, the Potency in assay [9] is 20.9 µM (active). The Potency entry in assay [5], in assay [11], in assay [12], in assay [15] and in assay [16] was “inactive” in each case.
For `Cc1cnc(NC(=O)C2=C(O)c3ccccc3S(=O)(=O)N2C)s1`, the Potency entry in assay [1], in assay [2], in assay [3], in assay [4], in assay [5] and in assay [6] was “inactive” in each case. Moreover, the Potency result in [7], in [8], in [9], in assay [10], in [11] and in assay [12] was “inactive” each time. Besides, the Potency entry in assay [13], in [14], in assay [15], in assay [16] and in assay [17] was “inactive” each time.
As to `COc1c(Cl)cc2c([nH]c3cnccc32)c1NC(=O)c1cccnc1C`, the Potency in [1] is 0.469 µM (active); in [2], 1.32 µM (active). For the same molecule, the Potency entry in assay [4], in assay [5], in [9], in [15] and in assay [16] was “inactive” in each case.
For the molecule `CN(C(=O)c1ccc(F)cc1C(F)(F)F)C1CCN(c2nnc(-c3ccnn3C)c3ccccc23)CC1`, the Potency in [1] was 11.8 µM (active); in assay [2] it was 0.332 µM (active); in assay [8] it was 4.18 µM (active); in assay [10], 21.7 µM (active); in assay [12] it was 24.3 µM (active). Further, the Potency result in assay [3], in assay [4], in [5], in [9], in assay [11] and in assay [15] was “inactive” in each case.
With `COc1ccc(-c2ccc3c(N4CCOC[C@H]4C)nc(N4CCOC[C@H]4C)nc3n2)cc1CO`, the Potency in assay [1] was 0.0235 µM (active); in [2], 0.0047 µM (active); in assay [3], 0.0544 µM (active); in assay [4], 0.0332 µM (active); in assay [6] it was 0.469 µM (active); in [11], 0.132 µM (active). Besides, the Potency in assay [12] was 0.0544 µM (active); in assay [13], 0.0372 µM (active); in [14], 0.0187 µM (active); in assay [17] it was 0.0418 µM (active); in [18] it was 0.827 µM (active). Further, the Potency result in assay [7] and in assay [16] was “inactive” each time.
On to `O=NN(CCCl)C(=O)NCCCl`, for which the Potency entry in assay [1], in assay [2], in assay [3], in assay [5], in assay [6] and in [7] was “inactive” each time. In addition, the Potency entry in assay [8], in assay [9], in assay [10], in assay [11], in assay [12] and in assay [13] was “inactive” throughout. The Potency entry in [14], in assay [15], in [16], in [17], in assay [19] and in assay [20] was “inactive” throughout.

The values above are taken from PubChem BioAssay (NCATS).
